Test results as given in PubChem BioAssay (EPA / NIEHS).
The source made the active and inactive calls. Rule for the calls: active = hit-call score of the fitted dose curve at least 0.9, where 1 is the maximum; inactive = score below 0.9.

Legend:
[1] = BSK_hDFCGF_Proliferation: Cell Proliferation Assessment in the BioMAP Diversity Plus: hDFCGF Assay (AID 2283059); settings: primary human foreskin fibroblasts;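 note: curves fitted for both rise and fall of signal versus DMSO baseline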
How it was run: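 Sub-confluent human foreskin fibroblast cultures receive test chemical […]. Relative cell number is quantified by sulforhodamine B staining (0.1%, after 10% TCA fixation) at 560 nm, with bidirectional fitting referenced to DMSO.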

[2] = read-out: Macrophage colony-stimulating factor (MCSF), CSF1 (gene 1435); assay: BSK_hDFCGF_MCSF: BioMAP Diversity Plus: hDFCGF Assay for Macrophage colony-stimulating factor (MCSF) Biomarker Activity (AID 2283060); settings: primary human foreskin fibroblasts; actives raise or lower the signal
How it was run: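 M-CSF levels read by ELISA at 24 h post-dosing in human skin fibroblasts. Parallel cultures stained with SRB assessed cytotoxicity at the same time point; response fitted in both directions against the DMSO baseline.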

[3] = BSK_hDFCGF_SRB: Viability Assessment in the BioMAP Diversity Plus: hDFCGF Assay (AID 2283061); settings: primary human foreskin fibroblasts;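 note: cells exposed to compound for 24 h before the read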
How it was run: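 Viability was read as total protein: after 10% TCA fixation, wells were stained with 0.1% sulforhodamine B and read at 560 nm. Primary human foreskin fibroblasts were dosed for 24 h, with bidirectional fitting versus DMSO.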

[4] = read-out: TIMP metallopeptidase inhibitor 1 (TIMP1), TIMP1 (gene 7076); assay: BSK_hDFCGF_TIMP1: BioMAP Diversity Plus: hDFCGF Assay for TIMP metallopeptidase inhibitor 1 (TIMP1) Biomarker Activity (AID 2283062); settings: primary human foreskin fibroblasts; actives raise or lower the signal
How it was run: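 TIMP-1 measured by ELISA 24 h after chemical dosing of primary human skin fibroblasts, with gain or loss fitted relative to DMSO. Parallel SRB staining (560 nm) monitored overt cytotoxicity.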

[5] = read-out: Monokine induced gamma interferon (MIG), CXCL9 (gene 4283); assay: BSK_hDFCGF_MIG: BioMAP Diversity Plus: hDFCGF Assay for Monokine induced gamma interferon (MIG) Biomarker Activity (AID 2283063); settings: primary human foreskin fibroblasts; actives raise or lower the signal
How it was run: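 Human primary foreskin fibroblasts in the hDFCGF system, exposed to test chemical for 24 h; MIG measured by ELISA. Bidirectional curve fitting against DMSO negative control as activity baseline.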

[6] = read-out: Matrix Metallopeptidase 1 (MMP1), MMP1 (gene 4312); assay: BSK_hDFCGF_MMP1: BioMAP Diversity Plus: hDFCGF Assay for Matrix Metallopeptidase 1 (MMP1) Biomarker Activity (AID 2283064); settings: primary human foreskin fibroblasts; actives raise or lower the signal
How it was run: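 ELISA read-out of MMP1 from human foreskin fibroblasts (primary skin cells), 24 h post-dose. Gain or loss of signal was fitted bidirectionally versus DMSO negative control; cytotoxicity was checked by SRB in parallel cultures.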

[7] = read-out: Plasminogen activator inhibitor-1 (PAI1), SERPINE1 (gene 5054); assay: BSK_hDFCGF_PAI1: BioMAP Diversity Plus: hDFCGF Assay for Plasminogen activator inhibitor-1 (PAI1) Biomarker Activity (AID 2283066); settings: primary human foreskin fibroblasts; actives raise or lower the signal
How it was run: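 ELISA readout of PAI-1 from primary human skin fibroblast cultures, 24 h after compound addition. Gain or loss of signal was fitted bidirectionally against DMSO baseline.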

[8] = read-out: Intercellular Adhesion Molecule 1 (ICAM1), ICAM1 (gene 3383); assay: BSK_KF3CT_ICAM1: BioMAP Diversity Plus: KF3CT Assay for Intercellular Adhesion Molecule 1 (ICAM1) Biomarker Activity (AID 2283067); settings: primary human keratinocytes with fibroblasts; actives raise or lower the signal
How it was run: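 Cell-surface ICAM-1 was measured by ELISA 24 h after dosing primary human skin keratinocytes co-cultured with fibroblasts. Parallel SRB staining tracked overt cytotoxicity. Gain or loss of signal was fitted relative to DMSO.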

[9] = read-out: Interferon-gamma inducible Protein 10 (IP10), CXCL10 (gene 3627); assay: BSK_KF3CT_IP10: BioMAP Diversity Plus: KF3CT Assay for Interferon-gamma inducible Protein 10 (IP10) Biomarker Activity (AID 2283068); settings: primary human keratinocytes with fibroblasts; actives raise or lower the signal
How it was run: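 ELISA read-out of IP-10 after 24 h chemical dosing of human skin primary co-culture (keratinocytes, foreskin fibroblasts). Gain or loss of signal relative to DMSO, bidirectional curve fit.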

[10] = BSK_KF3CT_SRB: Viability Assessment in the BioMAP Diversity Plus: KF3CT Assay (AID 2283069); settings: primary human keratinocytes with fibroblasts;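 note: total protein by sulforhodamine B staining as a cytotoxicity measure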
How it was run: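 SRB read-out at 560 nm (0.1% stain, TCA-fixed cells) gauges overt cytotoxicity in a human skin keratinocyte–fibroblast co-culture 24 h post-dosing. Signal change was fitted bidirectionally relative to DMSO control.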

[11] = read-out: Interleukin-1 alpha (IL1a), IL1A (gene 3552); assay: BSK_KF3CT_IL1a: BioMAP Diversity Plus: KF3CT Assay for Interleukin-1 alpha (IL1a) Biomarker Activity (AID 2283070); settings: primary human keratinocytes with fibroblasts; actives raise or lower the signal
How it was run: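 Primary skin co-culture (keratinocytes, foreskin fibroblasts), 24 h exposure; ELISA for IL-1a; bidirectional curve fit vs DMSO.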

[12] = read-out: TIMP metallopeptidase inhibitor 2 (TIMP2), TIMP2 (gene 7077); assay: BSK_KF3CT_TIMP2: BioMAP Diversity Plus: KF3CT Assay for TIMP metallopeptidase inhibitor 2 (TIMP2) Biomarker Activity (AID 2283071); settings: primary human keratinocytes with fibroblasts; actives raise or lower the signal
How it was run: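 ELISA readout of TIMP-2 in keratinocyte plus foreskin fibroblast co-cultures (human skin primary cells), 24 h post-dose. Gain or loss of signal fitted relative to DMSO.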

[13] = read-out: Transforming growth factor beta 1 (TGFb1), TGFB1 (gene 7040); assay: BSK_KF3CT_TGFb1: BioMAP Diversity Plus: KF3CT Assay for Transforming growth factor beta 1 (TGFb1) Biomarker Activity (AID 2283072); settings: primary human keratinocytes with fibroblasts; actives raise or lower the signal
How it was run: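 Read-out: ELISA for TGF-b1 in keratinocyte/foreskin fibroblast human skin co-culture, 24 h after dosing; bidirectional curve fit vs DMSO baseline; gain or loss of signal scored.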

[14] = read-out: C-C motif chemokine 2 (Homo sapiens) (UniProt P13500); assay: BSK_KF3CT_MCP1: BioMAP Diversity Plus: KF3CT Assay for Monocyte Chemoattractant Protein 1 (MCP1/CCL2) Biomarker Activity (AID 2283073); settings: primary human keratinocytes with fibroblasts; actives raise or lower the signal
How it was run: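 ELISA read-out of MCP-1, 24 h post-dose, in primary human skin keratinocytes co-cultured with fibroblasts. Parallel SRB staining monitors cytotoxicity; changes fitted both directions relative to DMSO.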

[15] = read-out: Matrix Metallopeptidase 9 (MMP9), MMP9 (gene 4318); assay: BSK_KF3CT_MMP9: BioMAP Diversity Plus: KF3CT Assay for Matrix Metallopeptidase 9 (MMP9) Biomarker Activity (AID 2283074); settings: primary human keratinocytes with fibroblasts; actives raise or lower the signal;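 for AC50: MMP9 protein level quantified by ELISA in the co-culture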
How it was run: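 ELISA read-out of MMP-9 at 24 h post-dosing in a co-culture of human skin keratinocytes and foreskin fibroblasts. Gain or loss of signal was fitted in both directions against DMSO.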

CD40, CD40 (gene 958) = assay: BSK_LPS_CD40: BioMAP Diversity Plus: LPS Assay for CD40 Biomarker Activity (AID 2283076); settings: primary human HUVEC with PBMC; actives raise or lower the signal
How it was run: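 In the LPS system of human endothelial cells with peripheral blood mononuclear cells, CD40 levels were read by ELISA 24 h post-treatment. Signal changes in either direction were fitted against the DMSO baseline, with parallel SRB protein staining.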

[16] = read-out: E-selectin (Homo sapiens) (UniProt P16581); assay: BSK_LPS_Eselectin: BioMAP Diversity Plus: LPS Assay for Eselectin Biomarker Activity (AID 2283077); settings: primary human HUVEC with PBMC; actives raise or lower the signal
How it was run: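 E-selectin ELISA on LPS-stimulated endothelial cell/PBMC co-cultures, read 24 h post-treatment; gains and losses fitted against DMSO. Parallel SRB staining (0.1% SRB after 10% TCA fixation, 560 nm) flags overt cytotoxicity.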

[17] = read-out: Interleukin-8 (IL8), CXCL8 (gene 3576); assay: BSK_LPS_IL8: BioMAP Diversity Plus: LPS Assay for Interleukin-8 (IL8) Biomarker Activity (AID 2283078); settings: primary human HUVEC with PBMC; actives raise or lower the signal
How it was run: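 ELISA read-out of IL-8 after 24 h chemical treatment of LPS-activated endothelial/PBMC human primary co-cultures. Changes either up or down relative to DMSO; overt cytotoxicity checked by sulforhodamine B staining in parallel wells.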

[18] = read-out: urokinase plasminogen activator (uPA), PLAU (gene 5328); assay: BSK_KF3CT_uPA: BioMAP Diversity Plus: KF3CT Assay for urokinase plasminogen activator (uPA) Biomarker Activity (AID 2283075); settings: primary human keratinocytes with fibroblasts; actives raise or lower the signal
How it was run: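 Skin co-culture (keratinocytes + foreskin fibroblasts), human primary; 24 h post-dose; uPA by ELISA; gain/loss fit vs DMSO baseline.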

Measured: AC50

Chain of E-selectin (Homo sapiens) (P16581 whole entry, looked up): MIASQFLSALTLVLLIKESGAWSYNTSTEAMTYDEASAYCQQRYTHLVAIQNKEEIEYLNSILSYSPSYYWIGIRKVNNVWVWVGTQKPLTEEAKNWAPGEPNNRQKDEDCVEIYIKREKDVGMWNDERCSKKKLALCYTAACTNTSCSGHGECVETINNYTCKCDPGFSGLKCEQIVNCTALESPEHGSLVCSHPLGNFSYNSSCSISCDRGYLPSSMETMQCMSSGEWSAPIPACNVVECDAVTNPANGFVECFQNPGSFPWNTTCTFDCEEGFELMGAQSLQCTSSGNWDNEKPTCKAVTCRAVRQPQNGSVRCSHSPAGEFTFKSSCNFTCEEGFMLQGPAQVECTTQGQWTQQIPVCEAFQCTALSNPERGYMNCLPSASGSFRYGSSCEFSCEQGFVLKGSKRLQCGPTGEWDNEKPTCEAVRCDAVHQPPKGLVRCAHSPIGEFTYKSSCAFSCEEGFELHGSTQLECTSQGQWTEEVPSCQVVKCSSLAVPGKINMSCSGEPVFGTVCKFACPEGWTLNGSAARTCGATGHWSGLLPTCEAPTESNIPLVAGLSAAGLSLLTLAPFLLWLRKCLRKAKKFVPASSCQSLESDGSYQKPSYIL

CC#Cc1cc(C)nc(Nc2ccccc2)n1
not listed: [18]
inactive: all other assays above

Sc1ccccc1
not listed: [13]
inactive: all other assays above

Clc1ccc(C(c2ccccc2Cl)C(Cl)(Cl)Cl)cc1 (centres undefined)
active: [1] 6.94 µM | [2] 8.37 µM | [3] 6.8 µM | [4] 9.41 µM | [5] 18.5 µM | [6] 9.47 µM | [7] 5.83 µM | [8] 22.8 µM | [9] 10 µM | [10] 21.1 µM | [11] 18.4 µM | [12] 19 µM | [13] 19.1 µM | [14] 10.7 µM | [15] 8.05 µM | [18] 21.6 µM | CD40, CD40 (gene 958) 19.4 µM | [17] 21.9 µM

CCCCCCCCCC[N+](C)(C)CCCCCCCCCC
active: [1] 0.154 µM | [2] 2.04 µM | [3] 1.81 µM | [4] 2 µM | [5] 2.95 µM | [6] 1.97 µM | [7] 1.58 µM | [8] 10.7 µM | [9] 6.12 µM | [10] 5.41 µM | [11] 6.82 µM | [12] 4.71 µM | [14] 4.69 µM | [15] 4.56 µM | [18] 5.24 µM | CD40, CD40 (gene 958) 4.27 µM | [16] 4.41 µM | [17] 5.86 µM

c1ccc(-c2ccccc2)cc1
not listed: [14] | [18]
inactive: all other assays above
